By inhibition is commonly meant the relative decrease from the control value, in per cent.

SMILES strings stand for the structures. “And” between values parts separate entries of the source, which are not always exact repeats. Equal entries are not always repeated. Among all 340,000 compounds or so, about 2,100 (0.62%) were called active. A selection follows. Potency and affinity values are given separately. A number with no mark means an inactive call.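 Rule for the calls: active = first-screen hits whose inhibition reached a set limit at any dose in the follow-up dose series; inconclusive = inhibition above the set first-screen limit but never retested; inactive = the rest.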

For this experiment, the target named is Rac GTPase-activating protein 1 (Homo sapiens) (UniProt Q9H0H5). The experiment can be described thus: MgcRacGAP GTPase-activating activity inhibitors, confirmation, biochemical, ADP Hunter fluorescence, primary and confirmatory (AID 624330).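 Note: fluorescence reports GDP produced by GAP-driven GTP hydrolysis.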 The settings on record: MgcRacGAP-stimulated Rac1 GTP hydrolysis, at 30 µM, active compounds read high, GST-tagged Rac1 F28L mutant substrate.
Rac GTPase-activating protein 1 (Homo sapiens), sequence (Q9H0H5 whole entry, looked up): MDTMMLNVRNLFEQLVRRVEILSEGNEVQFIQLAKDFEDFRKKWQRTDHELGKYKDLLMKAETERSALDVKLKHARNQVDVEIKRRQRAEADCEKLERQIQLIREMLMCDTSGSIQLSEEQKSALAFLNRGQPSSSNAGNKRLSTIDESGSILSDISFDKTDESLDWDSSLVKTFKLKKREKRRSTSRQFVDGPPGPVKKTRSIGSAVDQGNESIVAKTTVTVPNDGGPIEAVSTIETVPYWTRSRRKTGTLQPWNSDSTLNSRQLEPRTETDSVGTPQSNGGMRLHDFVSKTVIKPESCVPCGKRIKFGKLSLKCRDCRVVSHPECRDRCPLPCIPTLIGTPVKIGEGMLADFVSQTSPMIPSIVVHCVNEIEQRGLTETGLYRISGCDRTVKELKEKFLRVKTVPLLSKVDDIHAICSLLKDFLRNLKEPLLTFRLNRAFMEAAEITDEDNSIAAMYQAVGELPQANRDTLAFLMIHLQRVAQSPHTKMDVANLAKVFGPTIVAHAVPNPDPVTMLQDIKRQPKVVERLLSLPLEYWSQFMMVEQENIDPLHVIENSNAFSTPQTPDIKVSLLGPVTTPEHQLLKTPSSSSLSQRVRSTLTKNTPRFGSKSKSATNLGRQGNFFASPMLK
As to `CCCN(CC(=O)Nc1ccccc1C)C(=O)Cc1cccs1`, the inhibition is 9.22%. For `COC(=O)C1=C(CS(=O)(=O)c2ccc(Cl)cc2)NC(=O)NC1c1ccc(O)c(OC)c1` (configuration not stated) the value was 0.39%. With `CC(C)(C)NC(=S)NNC(=O)c1ccc2ncccc2c1`, the inhibition was 4.55%. For `O=C(NN=C1CCC(=NNC(=O)c2ccccn2)CC1)c1ccccn1` the value was 10.4%; for `CCOC(=O)C1CCCN(C2=NC(=O)/C(=C/c3ccc(N(C)C)cc3)S2)C1` (configuration not stated), 3.86%; for `CCOc1ccc(/C=C2\SC(N3CCCCC3)=NC2=O)cc1`, 10.3%.

As for `Cc1ccsc1/C=N/NC(=O)C(O)c1ccccc1` (configuration not stated), the inhibition was 8.51%.

Turning to `S=C(NCc1ccco1)Nc1ccccc1`, the inhibition was 3.49%. Regarding `CCN(CC)S(=O)(=O)c1cccc(NC(=O)COC(=O)c2n[nH]c(=O)c3ccccc23)c1`, the inhibition was 4.21%.

As for `COc1cccc(CNC2CCCCCCC2)c1OC`, the inhibition was 20.3%. On to `COc1cc(CNc2ccc(N3CCCC3)cc2)ccc1OCc1ccccc1F`, for which the inhibition is 19.3%. For `COc1cccc(CNc2ccc(F)c(Cl)c2)c1OC` the value was 6.64%; for `COc1cccc(OC)c1C(=O)Nc1ccc(N2CCCC2)cc1`, 19%.

Take `COc1ccccc1C(=O)Nc1ccc(N2CCCCC2)cc1`: the inhibition was 16.2%.

On to `COc1cccc(CNc2ccc(S(N)(=O)=O)cc2)c1OC`, for which the inhibition was -0.0267%.

Take `COc1ccc(CC(=O)Nc2cc(Cl)ccc2C(=O)O)cc1`: the inhibition was 11%. The figure for `O=C(CSc1nc2cc(Cl)ccc2s1)c1ccco1` is 9.01%; for `COc1ccc(N2CCN(C(=O)c3ccccc3N(C)S(=O)(=O)c3ccc(C)cc3)CC2)cc1` it is 30.1%; for `O=C(O)c1cnc(-c2ccccc2)nc1Oc1ccccc1` it is 4.36%. The figure for `Nc1nc2n(n1)C(=O)CC(c1ccccc1)N2` (configuration not stated) is -15.9%. The figure for `CC(=O)Nc1ccc(S(=O)(=O)NC(C)C(=O)OCC(=O)Nc2ccc(F)cc2Cl)cc1` (configuration not stated) is 4.68%; for `COc1ccc(NC(=O)[C@H](C)NC(N)=O)cc1S(=O)(=O)Nc1cc(C)ccc1Br` it is 9.93%; for `CC(=O)Nc1cc(C(F)(F)F)ccc1N1CCOCC1` it is 2.07%.

For `Nc1cc(Cl)ccc1N1CCCCC1`, the inhibition was 1.75%.

As for `CC1CCN(c2ccc(C(F)(F)F)cc2N)CC1`, the inhibition is 3.8%.

On to `Nc1cc(Cl)ccc1N1CCOCC1`, for which the inhibition is 2.6%. The figure for `O=S(=O)(c1ccc(N2CCOCC2)c(Cl)c1)N1CCOCC1` is 2.67%; for `Nc1cc(Cl)ccc1N1CCCCCC1` it is -8.8%; for `O=C(CN(c1ccccc1)S(=O)(=O)c1ccc(Cl)cc1)Nc1cccnc1` it is -2.54%. The figure for `C[C@@H](OC(=O)c1[nH]cnc1C(=O)NCc1ccc(CNC(=O)OC(C)(C)C)cc1)c1ccccc1` is 7.47%. For `COc1ccccc1NC(=O)CCC(=O)OCC(=O)c1ccc(C)c([N+](=O)[O-])c1` the value was 4.59%; for `Cc1ccc(NC(=O)Cc2nnc(SCC(=O)NC3=NCCS3)n2C)cc1`, 9.68%; for `CC(C)Sc1oc(-c2ccco2)nc1S(=O)(=O)c1ccc(F)cc1`, 9.8%. Consider `COc1cc2nc(NC(=O)c3ccc(Cl)cc3)sc(=O)c2cc1OC`, for which the inhibition is 12.1%. The figure for `Cc1cccc(OC(C)C(=O)Nc2nc(-c3ccncc3)cs2)c1` (configuration not stated) is 5.11%. For `Cc1cccc(Cn2c(N(C)Cc3ccccc3)nc3c2c(=O)[nH]c(=O)n3C)c1` the value was 10.6%; for `C=CCn1c(Cc2ccc(OCC)cc2)nnc1SCC(N)=O`, 4.65%. For `Cc1c(Cl)cccc1NC(=S)N1CCN(Cc2ccccc2)CC1` the value was 6.91%.

As to `COc1cc(/C=N/NC(=O)CCC(=O)Nc2ccc(Br)cc2)ccc1O`, the inhibition was 25.9%. As for `COc1cc(/C=N/NC(=O)CCC(=O)Nc2ccc(C)cc2)ccc1O`, the inhibition is 26.5%.

Regarding `O=C(CCC(=O)Nc1ccc(Br)cc1)N/N=C/c1ccc(F)cc1`, the inhibition is 3.09%. The figure for `O=C(CCC(=O)Nc1ccc(F)cc1)N/N=C/c1ccc(Br)cc1` is 3.6%; for `O=C(Cc1ccccc1)NN=Cc1ccccc1` it is -1.49%; for `Cc1nc(CC(=O)N/N=C/c2ccc(OCC(=O)O)cc2)cs1` it is -8.35%. For `O=C(CCC(=O)Nc1ccc(Br)cc1)N/N=C/c1ccc(O)cc1` the value was 22.7%; for `Cc1ccc(NC(=O)CCC(=O)N/N=C/c2cccnc2)cc1`, 1.87%.

For the molecule `Cc1ccc(Cl)cc1N1CCN(C(=O)C2CCN(S(=O)(=O)c3cnc[nH]3)CC2)CC1`, the inhibition is -2.49%. The figure for `COc1cc(C(=O)OC(C)C(=O)NC2CCCCC2C)c([N+](=O)[O-])cc1OC` (configuration not stated) is -4.78%; for `Cc1cccc(C)c1NC(=O)N1CC=CCC1` it is 8.07%; for `CCc1c(C)nc(N2CCN(c3ccccc3)CC2)[nH]c1=O` it is -0.57%. The figure for `Cc1cc(=O)[nH]c2c1c(-c1ccccc1)nn2C` is 4.24%; for `O=C1CN(C(=O)c2ccc(F)cc2)c2ccccc2N1` it is 12.4%; for `CC(=O)Nc1cccc(NC(=O)c2csc(C)c2)c1` it is 8.66%. The figure for `O=C(O)c1ccc(N2CCCCC2)cc1O` is 10.7%; for `COC(=O)[C@@]1(C)[C@H]2C(=O)N(C)C(=O)[C@H]2[C@H]2CN(C)C(=NC3CCCCC3)N21` it is 9.12%; for `N#Cc1cnn(-c2nc3sc4c(c3c(=O)[nH]2)CCCC4)c1N` it is 11.7%. For the molecule `CN1C(=O)CCS(=O)(=O)C1c1ccc(Cl)c(Cl)c1` (configuration not stated), the inhibition was 8.53%.

As to `COc1ccc(NC(=O)CSc2nc3c(c(=O)n(C)c(=O)n3C)n2C)c(OC)c1`, the inhibition is 4.73%. The figure for `O=C(CC(=O)Nc1cccc(Cl)c1)N/N=C\c1ccccc1` is 1.72%. For `CCOc1ccc(/C=N/NC(=O)CC(=O)Nc2ccc(Cl)c(Cl)c2)cc1` the value was 4.45%; for `CC(C)(C)OC(=O)N1CCC(C(=O)N[C@@H](Cc2ccccc2)C(=O)O)CC1`, 4.57%; for `CCC(CC)C(=O)c1c[nH]c(C(=O)O)c1`, 6.73%.

For `Cc1[nH]c2ccccc2c1-c1csc(NC(=O)CN2CCOCC2)n1`, the inhibition was 25.6%. For `Cc1[nH]c2ccccc2c1-c1csc(NC(=O)CSCC(=O)O)n1` the value was 19.6%; for `CCOc1ccc(NC(=O)c2ccc(F)c(S(=O)(=O)N3CCCC3)c2)cc1`, 10.8%; for `COc1ccc(Oc2c(Cl)cnn(-c3ccc(F)cc3)c2=O)cc1`, 4.49%. For `N#Cc1ccc2c(=O)n(-c3ccccc3)sc2c1` the value was 22.6%.

With `CC(=O)Nc1ccc2c(=O)n(-c3ccccc3)sc2c1`, the inhibition was 23.5%.

On to `O=c1nc(-c2ccccc2Cl)c2cc(F)ccc2[nH]1`, for which the inhibition is 9.68%.

For the molecule `O=C(c1sc2cc(F)ccc2c1Cl)N1CCN(c2ccccc2)CC1`, the inhibition was -1.95%. For `COc1ccc(N2C(=O)C(F)(F)C2c2cccc(F)c2)cc1` (configuration not stated), the inhibition was 5.49%. As to `CC(=O)Nc1ccc(-n2c(=O)c3ccccc3c3ccccc3c2=O)cc1`, the inhibition is 8.38%. The figure for `O=c1[nH]n(-c2ccccc2Cl)c(=O)c2ccccc12` is 4.42%; for `Cc1cccc(CSC2=NCCN2C(=O)c2ccc(S(=O)(=O)N(C)C)cc2)c1` it is 4.49%; for `CCOC(=O)CNC(=O)Cn1cnc2c(nnn2-c2ccc(C)cc2)c1=O` it is 1.26%. For `COCCOCC(O)CN1CCN(c2ccc(C)cc2)CC1` (configuration not stated) the value was 24.5%. The figure for `C[C@@H]1CN([C@@H](C)CO)C(=O)CCCn2nncc2CO[C@H]1CN(C)C(=O)OCc1ccccc1` is 7.03%; for `CN1CCN(S(=O)(=O)c2cccc(C(=O)N(C)CC(=O)Nc3ccc(F)c(F)c3F)c2)CC1` it is 9.79%; for `Cc1ccc2nc(SCC(=O)NCc3ccc(F)cc3)nc(=O)n2c1` it is 6.12%.

Consider `Cc1ccc(C(=O)Nc2ccc(N3CCOCC3)cc2)cc1S(=O)(=O)N1CCCCC1`, for which the inhibition was 3.29%.

In the case of `O=c1c2cc(C(F)(F)F)ccc2sn1-c1ccccc1`, the inhibition is 24.6%.

`O=c1c2cc(F)ccc2sn1-c1ccc(F)cc1`: the inhibition is 30.6%.

On to `OCCOCCN1CCN(C2=Nc3ccccc3Sc3ccccc32)CC1`, for which the inhibition is -0.15% and -4.72%.

For `OCCOCCN1CCN(C(=S)Nc2ccccc2)CC1`, the inhibition is 6.01%. The figure for `COC(=O)C1CCN(Cc2cn(Cc3ccccc3)nc2-c2cc3ccccc3o2)CC1` is 13.5%; for `COCCNC(=O)C(OC(=O)c1nsc(Cl)c1Cl)C(C)C` (configuration not stated) it is 10.9%; for `CCCN(CC(=O)Nc1cc(Cl)ccc1Cl)C(=O)c1ccc(N2CCCC2=O)cc1` it is 3.44%. The figure for `COc1cc(/C=N/NC(=O)c2cc(-c3cccc(Br)c3)nc3ccccc23)cc(OC)c1O` is 13.9%. For `O=C1NC(=O)C(=Cc2ccc(Cl)cc2Cl)S1` the value was 7.66%; for `O=C1NC(=S)SC1=Cc1cc(Br)ccc1O`, 16.8%. `Cc1nn(C)cc1/C=C1\SC(=S)NC1=O`: the inhibition was -1.15%. The figure for `O=C1NC(=S)SC1=Cc1ccc(F)cc1` is 15.8%; for `O=C1NC(=S)SC1=Cc1ccc(Cl)cc1` it is 8.39%; for `Cc1cc(/C=C2\SC(=S)NC2=O)c(C)n1C` it is 26.3%. For the molecule `Cc1cccc(NC(=O)CN2C(=O)NC(C)(c3ccc4c(c3)OCO4)C2=O)c1` (configuration not stated), the inhibition was 3.23%. The figure for `O=C(CSc1ncn[nH]1)N1CCN(c2nnc(-c3ccccc3)c3ccccc23)CC1` is 11.7%; for `Cc1cc(C)nc(N/N=C/C2=C(N3CCOCC3)C(=C/c3ccccc3)/CC2)n1` it is 9.21%.
